# Results: the OligoGym collection
# Target: PSMD14
# Assay: pooled miR-30 sensor sort-seq; sequence = guide strand
# Settings: shRNA
# Further: reference of the scale not given here.
row,Sequence,sensor-assay potency score (higher = more potent)
1,TTAGCAACATCTTCTGTTCCAG,0.0236
2,TACATCCACATGTTCCTCCAAA,-0.84
3,TATCTTCTTCTTCTACAGCCTT,-0.722
4,AAATTTAGCAACATCTTCTGTT,0.377
5,TAACATTTTTAACAGTGCCAGG,-1.43

# Target: PSMG3
# Assay: as above
# Settings: shRNA
row,Sequence,sensor-assay potency score (higher = more potent)
1,ATGGATGAGAGGCTCATCCTGC,-1.3
2,TCTTCTGCTTCGATATCACCAA,-0.805
3,AACGCTACCAGGTTCTTTGCAA,0.042
4,TTCTCAAACACAAGCAACGATT,-1.54
5,TTCCAGCTTCTTGAGACACAAA,-1.35
6,TAAAAAAGAAATTTCCTCCTAC,0.923
7,TTGAGACACAAACGCTACCAGG,-0.891
8,TCTGTTTCCAGCTTCTTGAGAC,0.0937
9,TTGTCCTTCACGGCCACGGCGA,-1.48
10,TTTGTGGTGAGCACAGGCTTGC,-0.665
11,TGAGACACAAACGCTACCAGGT,-0.363
12,TTTTGTGGTGAGCACAGGCTTG,-0.949

# Target: PSPH
# Assay: as above
# Settings: shRNA
row,Sequence,sensor-assay potency score (higher = more potent)
1,TAACTTGTAAAAATTCATCTGA,0.913
2,AAAACCTGCATATTCACCGTTA,0.263
3,TTAAAGTAGAATTTCAGCCTAT,0.23
4,TTTGGCGTTATCCTTGACTTGT,-1.02
5,TCTTCTCTGATGACCGTGCTGT,0.253
6,TCACTTTTCCTTTTCCACCAGA,-0.287
7,TTATCCTTGACTTGTTGCCTGA,-0.324
8,TGCTATGAGTCTCTGCACCTGC,0.0571
9,TAAGCAAACAGTATCAATCTGT,0.453
10,AACCTGAACATTTCGCTCCTGT,0.681
11,TTGCTCTGCTATGAGTCTCTGC,-0.739

# Target: PSRC1
# Assay: as above
# Settings: shRNA
row,Sequence,sensor-assay potency score (higher = more potent)
1,TCGGACAGGACTATCCTTCAGC,-0.556
2,TATCATTACTCCGGAGTCGAGG,-0.921
3,TTTCCCGCACTCTGTGTCCTGC,-0.995
4,TATTTGTTCATTTCACTGCTGG,0.584
5,TCGCTGGGAAACAGGAACCTTG,-1.78
6,TAGGCTGAGCCTCACACCCTGG,-1.11
7,TTGACAGAGAATCCGGAGGTAG,-1.05
8,TTTGCTACTGAAGTCTTGCTTG,-0.274
9,TTCGAGTTGACAGAGAATCCGG,0.0316
10,TCTGGAGTCACCAACACTGTTA,-0.586
11,TCGAGTTGACAGAGAATCCGGA,0.42
